According to PubChem BioAssay (Tox21):
Results filed as inconclusive are left out. Entries that show only a call come without a potency. Calls of active or inactive are those of the source. Unless noted, calls follow the shape of the dose curve; as a rule, active = well fitted cell-killing curve with a large enough effect in the repeat runs; inconclusive = weak or mixed curves, or effect the other way; inactive = flat fitted curve, though single readings scatter.

target: Thyrotropin-releasing hormone receptor (Homo sapiens) (UniProt P34981); test: qHTS assay to identify small molecule agonists of the thyrotropin-releasing hormone receptor (TRHR) signaling pathway (AID 1346891; calls by dose curve); conditions: TRHR-HEK293 calcium fluorescence, agonist mode; series mostly up to 57.6 µM
Sequence (P34981 whole entry, looked up): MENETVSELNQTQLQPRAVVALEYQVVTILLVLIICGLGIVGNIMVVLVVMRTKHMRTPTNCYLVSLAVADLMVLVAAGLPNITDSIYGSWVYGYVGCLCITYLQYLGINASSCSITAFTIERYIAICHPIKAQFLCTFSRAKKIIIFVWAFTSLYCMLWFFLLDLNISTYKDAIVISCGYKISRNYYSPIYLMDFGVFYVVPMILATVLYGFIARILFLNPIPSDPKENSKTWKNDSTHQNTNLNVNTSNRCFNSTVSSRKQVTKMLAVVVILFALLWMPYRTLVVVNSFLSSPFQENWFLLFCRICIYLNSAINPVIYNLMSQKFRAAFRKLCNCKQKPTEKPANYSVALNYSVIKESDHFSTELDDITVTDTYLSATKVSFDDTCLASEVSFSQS
Outline: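 Readout was intracellular calcium fluorescence in TRHR-Hek293 cells. Cells were incubated 18 h, dye-loaded 2 h at 37 °C, and treated with compound in agonist mode.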

| Compound | outcome |
| --- | --- |
| COC(=O)c1ccccc1CS(=O)(=O)NC(=O)Nc1nc(OC)cc(OC)n1 | inactive |
| BrCCc1ccccc1 | inactive |
| COc1cc(CC(C)N)cc(OC)c1OC (centres undefined) | inactive |
| COC(=O)c1ccc(CBr)cc1 | inactive |
| O=C(Cl)CCl | inactive |
| CC(C)NCC(O)c1ccc([N+](=O)[O-])cc1 (centres undefined) | inactive |
| CCOP(=S)(OCC)Oc1ccc(Cl)cc1Cl | inactive |
| NC1(c2ccccc2)CCCCC1 | inactive |
| CC(C)(C)C(=O)Cl | inactive |
| Cc1ccc(S(=O)(=O)N[C@@H](CCCCN)C(=O)CCl)cc1 | inactive |
| C=C(Cl)CCl | inactive |
| CC#Cc1cc(C)nc(Nc2ccccc2)n1 | inactive |
| CCOC(=O)Nc1cccc(OC(=O)Nc2ccccc2)c1 | inactive |
| CCOC(=O)C(SP(=S)(OC)OC)c1ccccc1 (centres undefined) | inactive |
| CCc1cc(OC)c(C[C@H](C)N)cc1OC | inactive |
| CC(Cc1ccccc1)NCCn1cnc2c1c(=O)n(C)c(=O)n2C (centres undefined) | inactive |
| COc1ccc2c(C(=O)c3ccc(Cl)cc3)c(C)n(CC(=O)O)c2c1 | inactive |
| CCC1(CC)C(=O)C=CNC1=O | inactive |
| CC1N=C(N)OC1c1ccccc1 (centres undefined) | inactive |
| O=C/C=C/c1ccco1 | inactive |
| C[C@H](N)C(=O)c1ccccc1 | inactive |

test system: not listed separately; test: Human pregnane X receptor (PXR) small molecule agonists, qHTS cell viability counter screen (AID 1346977); conditions: PXR-Luc HepG2 viability, CellTiter-Fluor, 24 h; series mostly up to 92.4 µM; also: nearly all actives have a fitted effect of over 50% in size
Outline: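 In each well, the PXR reporter HepG2 line was checked for viability: CellTiter-Fluor reagent added 23hr post-dosing, fluorescence read after 1hr incubation at 37C.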

| Compound | Potency |
| --- | --- |
| COC(=O)c1ccccc1CS(=O)(=O)NC(=O)Nc1nc(OC)cc(OC)n1 | inactive |
| BrCCc1ccccc1 | inactive |
| CN(C)CCN(C)C | inactive |
| COC(=O)c1ccc(CBr)cc1 | inactive |
| COc1cc(CCN)cc(OC)c1OC | inactive |
| Oc1ccc2c3c1O[C@H]1[C@@H](O)C=C[C@H]4[C@@H](C2)NCC[C@@]341 | inactive |
| CCOP(=S)(OCC)Oc1ccc(Cl)cc1Cl | inactive |
| O=C(O)C(F)(F)C(F)(F)C(F)(F)C(F)(F)C(F)(F)C(F)(F)F | inactive |
| COc1ccc(CN2CCNCC2)c(OC)c1OC | inactive |
| CC(C)(C)C(=O)Cl | inactive |
| Cc1ccc(S(=O)(=O)N[C@@H](CCCCN)C(=O)CCl)cc1 | inactive |
| C#CC(C)(C)O | inactive |
| Oc1ccc(Cc2ccc(O)cc2)cc1 | inactive |
| CC#Cc1cc(C)nc(Nc2ccccc2)n1 | inactive |
| COC1=CC(=O)O[C@@H](/C=C/c2ccccc2)C1 | inactive |
| CCCC(C)(COC(N)=O)COC(N)=O | inactive |
| CCOC(=O)C(SP(=S)(OC)OC)c1ccccc1 (centres undefined) | inactive |
| C=C1C[C@@H]2[C@H](CC[C@]3(C)C(=O)CC[C@@H]23)[C@@]2(C)C=CC(=O)C=C12 | inactive |
| CC(Cc1ccccc1)NCCn1cnc2c1c(=O)n(C)c(=O)n2C (centres undefined) | inactive |
| CCC1(CC)C(=O)C=CNC1=O | inactive |
| O=C/C=C/c1ccco1 | inactive |
| O=C(Cl)/C=C/C(=O)Cl | inactive |
| C[C@H](N)C(=O)c1ccccc1 | inactive |
